Source: the supplement of paper PMC10849652
About 8,800 targets were measured; listed, in parts, are those with a hit and a random draw of the rest. About 0.5% of all pairs of compound and target were hits.

Tests used:
Experiment in all cases: log2 fold change, soluble protein after heating vs DMSO (PISA); higher = thermal stabilisation; K562 lysate, 10 uM; active = over 0.2 and 3.5 SD of the protein, either way, in both replicates (recomputed)
lapatinib = compound: CS(=O)(=O)CCNCc1ccc(-c2ccc3ncnc(Nc4ccc(OCc5cccc(F)c5)c(Cl)c4)c3c2)o1 [lapatinib]
Method in brief: (§1)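 The values are log-two fold changes in thermal stability compared with solvent controls and come from duplicates. They were obtained by TMTpro 16plex LC-MS/MS, with channel sums equalised, on the supernatant after 21,000xg for 90 min. That supernatant came from crude K562 extract at 1 mg/mL protein treated with 10 μM compound for 30 min, heated for 3 min across 48°C-58°C, pooled and brought to 0.5% NP-40 at 4°C.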

crizotinib = compound: C[C@@H](Oc1cc(-c2cnn(C3CCNCC3)c2)cnc1N)c1c(Cl)ccc(F)c1Cl [crizotinib]
Method in brief: as §1

[1] = compound: C[C@H](C1=CC=C(C=C1)C(=O)NC2=C3C=CNC3=NC=C2)N
Method in brief: as §1

duvelisib = compound: C[C@H](Nc1ncnc2nc[nH]c12)c1cc2cccc(Cl)c2c(=O)n1-c1ccccc1 [duvelisib]
Method in brief: as §1

gandotinib = compound: Cc1cc(Nc2cc(CN3CCOCC3)c3nc(C)c(Cc4ccc(Cl)cc4F)n3n2)n[nH]1 [gandotinib]
Method in brief: as §1

tozasertib = compound: Cc1cc(Nc2cc(N3CCN(C)CC3)nc(Sc3ccc(NC(=O)C4CC4)cc3)n2)n[nH]1 [tozasertib]
Method in brief: as §1

doramapimod = compound: Cc1ccc(-n2nc(C(C)(C)C)cc2NC(=O)Nc2ccc(OCCN3CCOCC3)c3ccccc23)cc1 [doramapimod]
Method in brief: as §1

[2] = compound: Cc1cccc(CC(=O)N2CCc3c2ccc(-c2cn(C)c4ncnc(N)c24)c3F)n1
Method in brief: as §1

nilotinib = compound: Cc1cn(-c2cc(NC(=O)c3ccc(C)c(Nc4nccc(-c5cccnc5)n4)c3)cc(C(F)(F)F)c2)cn1 [nilotinib]
Method in brief: as §1

[3] = compound: Cc1nc(Nc2n[nH]c3c2CN(C(=O)N[C@H](CN(C)C)c2ccccc2)C3(C)C)c2sccc2n1
Method in brief: as §1

dasatinib = compound: Cc1nc(Nc2ncc(C(=O)Nc3c(C)cccc3Cl)s2)cc(N2CCN(CCO)CC2)n1 [dasatinib]
Method in brief: as §1

[4] = compound: Cc1ncc(-c2ccnc(Nc3ccc(S(C)(=O)=O)cc3)n2)n1C(C)C
Method in brief: as §1

[5] = compound: Cn1cc(-c2ccc3c(c2)CCN3C(=O)Cc2cccc(C(F)(F)F)c2)c2c(N)ncnc21
Method in brief: as §1

quisinostat = compound: Cn1cc(CNCC2CCN(c3ncc(C(=O)NO)cn3)CC2)c2ccccc21 [quisinostat]
Method in brief: as §1

tipifarnib = compound: Cn1cncc1[C@@](N)(c1ccc(Cl)cc1)c1ccc2c(c1)c(-c1cccc(Cl)c1)cc(=O)n2C [tipifarnib]
Method in brief: as §1

[6] = compound: NC(=O)Nc1cc(-c2cccc(F)c2)sc1C(=O)N[C@H]1CCCNC1
Method in brief: as §1

[7] = compound: NC(=O)c1cnc(N[C@@H]2CCCC[C@@H]2N)nc1Nc1cccc(-n2nccn2)c1
Method in brief: as §1

[8] = compound: NC1(c2ccc(-c3nc4ccn5c(=O)[nH]nc5c4cc3-c3ccccc3)cc2)CCC1
Method in brief: as §1

pictilisib = compound: CS(=O)(=O)N1CCN(Cc2cc3nc(-c4cccc5[nH]ncc45)nc(N4CCOCC4)c3s2)CC1 [pictilisib]
Method in brief: as §1

bafetinib = compound: Cc1ccc(NC(=O)c2ccc(CN3CC[C@H](N(C)C)C3)c(C(F)(F)F)c2)cc1Nc1nccc(-c2cncnc2)n1 [bafetinib]
Method in brief: as §1

Measured: log2 fold change

PAGE2B (UniProt Q5JRK9)
Sequence of UniProt Q5JRK9 (Q5JRK9 whole entry, looked up): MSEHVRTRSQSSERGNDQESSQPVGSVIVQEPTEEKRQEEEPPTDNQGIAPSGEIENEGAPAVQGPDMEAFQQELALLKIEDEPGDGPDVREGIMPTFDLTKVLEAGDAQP
inactive: lapatinib 0.216 | crizotinib 0.051 | [1] 0.267 | duvelisib 0.011 | gandotinib -0.115 | tozasertib -0.017 | doramapimod 0.025 | [2] -0.097 | nilotinib 0.036 | [3] -0.007 | dasatinib 0.032 | [4] 0.062 | [5] -0.016 | quisinostat 0.001 | tipifarnib 0.026 | [6] 0.041 | [7] -0.018 | [8] 0.164

NPLOC4 (UniProt I3L3I1)
inactive: pictilisib 0.145 | crizotinib -0.53 | duvelisib 0.038 | tozasertib -0.216 | doramapimod -0.002 | bafetinib -0.214 | dasatinib 0.057 | [5] -0.116 | [6] 0.196
active: quisinostat -0.986

MUC5AC (UniProt P98088)
active: tipifarnib -0.593
inactive: nilotinib 0.02 | [3] 0.048 | [4] 0.128

PAGE4 (UniProt O60829)
Sequence of UniProt O60829 (O60829 whole entry, looked up): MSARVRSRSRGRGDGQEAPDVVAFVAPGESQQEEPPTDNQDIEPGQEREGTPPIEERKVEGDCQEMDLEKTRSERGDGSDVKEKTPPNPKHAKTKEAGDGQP
inactive: lapatinib -0.012 | pictilisib -0.05 | crizotinib -0.028 | duvelisib 0.091 | gandotinib -0.102 | tozasertib -0.023 | doramapimod 0.11 | bafetinib -0.004 | [2] -0.134 | dasatinib -0.086 | [5] -0.035 | quisinostat -0.097 | [6] 0.036 | [7] 0.04 | [8] 0.004
active: [1] 0.344

NUDT6 (UniProt P53370)
inactive: crizotinib 0.051 | duvelisib -0.034 | tozasertib 0.132 | doramapimod -0.073 | dasatinib -0.013 | [5] 0.032 | quisinostat 0.021 | [6] -0.03 | [8] -0.058

MYO10 (UniProt Q9HD67)
Sequence of UniProt Q9HD67 (Q9HD67 whole entry, looked up): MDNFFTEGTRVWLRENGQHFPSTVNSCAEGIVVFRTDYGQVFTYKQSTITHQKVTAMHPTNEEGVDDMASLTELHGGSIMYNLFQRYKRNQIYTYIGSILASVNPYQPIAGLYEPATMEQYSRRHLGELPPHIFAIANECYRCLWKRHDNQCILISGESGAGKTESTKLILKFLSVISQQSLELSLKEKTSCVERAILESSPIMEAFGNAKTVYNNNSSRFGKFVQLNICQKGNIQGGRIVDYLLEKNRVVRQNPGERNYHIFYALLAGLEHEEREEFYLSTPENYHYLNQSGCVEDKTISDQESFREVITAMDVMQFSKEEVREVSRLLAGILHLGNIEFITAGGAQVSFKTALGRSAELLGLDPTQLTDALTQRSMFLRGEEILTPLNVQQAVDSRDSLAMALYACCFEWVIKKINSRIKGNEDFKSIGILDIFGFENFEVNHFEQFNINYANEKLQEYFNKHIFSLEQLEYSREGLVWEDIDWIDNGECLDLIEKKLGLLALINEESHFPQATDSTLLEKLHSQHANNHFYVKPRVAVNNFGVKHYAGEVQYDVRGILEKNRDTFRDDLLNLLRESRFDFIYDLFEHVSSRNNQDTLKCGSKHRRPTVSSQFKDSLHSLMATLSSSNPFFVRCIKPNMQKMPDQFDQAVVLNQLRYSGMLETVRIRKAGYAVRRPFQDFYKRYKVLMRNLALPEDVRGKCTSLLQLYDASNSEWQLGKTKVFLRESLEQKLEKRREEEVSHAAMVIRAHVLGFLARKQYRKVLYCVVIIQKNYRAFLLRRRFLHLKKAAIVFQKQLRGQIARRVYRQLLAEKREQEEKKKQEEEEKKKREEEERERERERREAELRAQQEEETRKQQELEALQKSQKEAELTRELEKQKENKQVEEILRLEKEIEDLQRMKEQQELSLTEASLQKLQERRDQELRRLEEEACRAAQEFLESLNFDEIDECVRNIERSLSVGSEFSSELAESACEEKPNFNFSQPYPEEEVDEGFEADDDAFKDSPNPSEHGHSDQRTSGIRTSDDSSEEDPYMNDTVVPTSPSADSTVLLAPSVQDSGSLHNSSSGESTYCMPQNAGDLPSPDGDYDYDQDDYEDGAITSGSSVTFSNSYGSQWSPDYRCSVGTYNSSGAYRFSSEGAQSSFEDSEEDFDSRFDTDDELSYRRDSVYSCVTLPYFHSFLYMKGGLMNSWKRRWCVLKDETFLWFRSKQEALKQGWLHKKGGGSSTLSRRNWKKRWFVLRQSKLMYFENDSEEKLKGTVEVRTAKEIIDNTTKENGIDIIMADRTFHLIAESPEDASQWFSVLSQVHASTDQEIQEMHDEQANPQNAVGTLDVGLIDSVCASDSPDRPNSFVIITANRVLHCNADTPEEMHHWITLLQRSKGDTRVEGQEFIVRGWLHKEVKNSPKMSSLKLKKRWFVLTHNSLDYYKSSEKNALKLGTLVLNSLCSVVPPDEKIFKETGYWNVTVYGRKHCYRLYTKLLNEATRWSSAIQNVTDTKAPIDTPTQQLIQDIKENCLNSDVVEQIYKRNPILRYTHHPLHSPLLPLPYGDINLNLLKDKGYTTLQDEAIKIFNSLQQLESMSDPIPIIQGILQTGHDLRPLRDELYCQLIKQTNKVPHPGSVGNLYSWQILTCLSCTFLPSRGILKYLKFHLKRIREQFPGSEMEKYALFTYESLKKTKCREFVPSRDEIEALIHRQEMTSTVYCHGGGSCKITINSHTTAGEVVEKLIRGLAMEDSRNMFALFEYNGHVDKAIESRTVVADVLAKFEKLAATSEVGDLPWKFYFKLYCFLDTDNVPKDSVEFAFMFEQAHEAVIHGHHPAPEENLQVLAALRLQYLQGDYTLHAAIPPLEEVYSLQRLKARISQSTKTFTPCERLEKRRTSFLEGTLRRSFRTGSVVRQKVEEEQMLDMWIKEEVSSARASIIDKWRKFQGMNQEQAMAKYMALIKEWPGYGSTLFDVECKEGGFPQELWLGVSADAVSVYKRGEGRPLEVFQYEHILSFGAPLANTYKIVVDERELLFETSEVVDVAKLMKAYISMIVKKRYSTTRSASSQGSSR
active: [1] 0.696
inactive: pictilisib 0.076 | crizotinib -0.042 | gandotinib -0.016 | doramapimod -0.321 | bafetinib -0.456 | [2] -0.029 | nilotinib -0.019 | [3] -0.021 | [4] 0.126 | quisinostat 0.074 | tipifarnib -0.063 | [6] -0.051 | [8] -0.161

NUMB isoform 2 (UniProt P49757)
inactive: duvelisib 0.023 | nilotinib -0.293 | [3] -0.07 | dasatinib 0.227 | [4] 0.225 | [5] -0.127 | tipifarnib -0.068

NFAT5 isoform 4 (UniProt O94916)
Sequence of UniProt O94916 (O94916 whole entry, looked up): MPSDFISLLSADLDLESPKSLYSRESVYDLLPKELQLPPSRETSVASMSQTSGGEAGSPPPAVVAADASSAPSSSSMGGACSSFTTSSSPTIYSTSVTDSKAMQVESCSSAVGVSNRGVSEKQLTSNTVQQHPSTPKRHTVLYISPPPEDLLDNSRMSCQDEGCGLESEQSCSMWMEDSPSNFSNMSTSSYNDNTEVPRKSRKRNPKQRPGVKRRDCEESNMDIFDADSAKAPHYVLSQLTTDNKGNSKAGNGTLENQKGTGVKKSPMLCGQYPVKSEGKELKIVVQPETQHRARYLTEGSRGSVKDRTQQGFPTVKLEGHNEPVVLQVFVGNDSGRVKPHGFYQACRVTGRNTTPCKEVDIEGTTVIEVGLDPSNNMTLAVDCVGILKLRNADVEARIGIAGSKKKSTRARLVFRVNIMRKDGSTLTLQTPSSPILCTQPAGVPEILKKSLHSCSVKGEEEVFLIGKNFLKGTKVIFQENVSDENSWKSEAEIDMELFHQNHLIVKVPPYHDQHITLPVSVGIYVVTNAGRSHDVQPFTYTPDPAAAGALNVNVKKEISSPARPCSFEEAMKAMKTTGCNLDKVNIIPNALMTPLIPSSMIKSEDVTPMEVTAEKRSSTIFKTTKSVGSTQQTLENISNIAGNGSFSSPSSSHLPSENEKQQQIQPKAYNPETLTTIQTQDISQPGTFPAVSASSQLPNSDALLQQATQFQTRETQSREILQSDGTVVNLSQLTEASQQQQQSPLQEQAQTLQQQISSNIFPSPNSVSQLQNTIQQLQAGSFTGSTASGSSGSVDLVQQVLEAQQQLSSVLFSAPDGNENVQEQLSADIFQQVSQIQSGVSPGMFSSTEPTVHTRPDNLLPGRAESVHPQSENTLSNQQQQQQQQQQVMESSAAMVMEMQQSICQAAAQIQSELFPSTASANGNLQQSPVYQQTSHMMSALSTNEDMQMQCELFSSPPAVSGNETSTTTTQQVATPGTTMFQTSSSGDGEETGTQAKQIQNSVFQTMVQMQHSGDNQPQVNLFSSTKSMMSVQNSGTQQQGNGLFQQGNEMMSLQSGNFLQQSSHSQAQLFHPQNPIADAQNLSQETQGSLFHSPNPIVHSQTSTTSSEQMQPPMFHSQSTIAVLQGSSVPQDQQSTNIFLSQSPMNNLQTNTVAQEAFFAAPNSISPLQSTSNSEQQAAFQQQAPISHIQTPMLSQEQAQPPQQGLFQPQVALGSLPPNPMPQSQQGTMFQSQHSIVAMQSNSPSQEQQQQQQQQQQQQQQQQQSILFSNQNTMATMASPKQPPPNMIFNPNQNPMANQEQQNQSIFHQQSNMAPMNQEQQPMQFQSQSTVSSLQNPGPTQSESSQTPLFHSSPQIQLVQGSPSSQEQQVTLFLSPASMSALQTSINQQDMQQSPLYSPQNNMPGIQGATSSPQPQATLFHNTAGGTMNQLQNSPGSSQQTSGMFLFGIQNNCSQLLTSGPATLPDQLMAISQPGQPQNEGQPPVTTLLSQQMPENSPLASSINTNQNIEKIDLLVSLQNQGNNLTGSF
inactive: pictilisib -0.138 | crizotinib -0.028 | doramapimod -0.158 | bafetinib -0.053 | quisinostat 0.014 | [6] 0.012

OSBPL1A (UniProt Q9BXW6)
Sequence of UniProt Q9BXW6 (Q9BXW6 whole entry, looked up): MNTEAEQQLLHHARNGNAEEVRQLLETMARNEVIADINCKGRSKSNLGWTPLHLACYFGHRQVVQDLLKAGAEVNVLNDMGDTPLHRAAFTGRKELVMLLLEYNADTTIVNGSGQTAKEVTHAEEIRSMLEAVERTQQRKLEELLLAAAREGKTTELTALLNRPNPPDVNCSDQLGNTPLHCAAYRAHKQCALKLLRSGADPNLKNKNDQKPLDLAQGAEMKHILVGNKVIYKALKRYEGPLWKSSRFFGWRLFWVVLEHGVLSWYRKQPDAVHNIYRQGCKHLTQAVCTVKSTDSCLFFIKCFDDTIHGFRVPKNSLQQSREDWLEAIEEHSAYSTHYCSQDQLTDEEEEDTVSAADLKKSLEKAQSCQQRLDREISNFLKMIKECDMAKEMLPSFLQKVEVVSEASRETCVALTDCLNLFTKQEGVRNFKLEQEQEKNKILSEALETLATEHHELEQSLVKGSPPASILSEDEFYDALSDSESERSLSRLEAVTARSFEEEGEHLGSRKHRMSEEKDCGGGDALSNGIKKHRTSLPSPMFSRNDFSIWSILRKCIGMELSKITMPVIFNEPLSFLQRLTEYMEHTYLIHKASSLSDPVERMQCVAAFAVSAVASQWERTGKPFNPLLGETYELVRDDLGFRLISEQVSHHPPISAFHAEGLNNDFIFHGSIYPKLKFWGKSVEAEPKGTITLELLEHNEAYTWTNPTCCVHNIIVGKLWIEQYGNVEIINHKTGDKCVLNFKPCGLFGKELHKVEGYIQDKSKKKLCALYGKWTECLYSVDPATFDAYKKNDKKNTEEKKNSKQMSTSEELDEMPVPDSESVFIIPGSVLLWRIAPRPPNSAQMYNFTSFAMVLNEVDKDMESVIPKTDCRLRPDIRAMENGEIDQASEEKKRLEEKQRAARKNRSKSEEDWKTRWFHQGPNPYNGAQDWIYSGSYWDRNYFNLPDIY
active: [8] -0.388
inactive: lapatinib -0.035 | pictilisib -0.051 | crizotinib -0.014 | [1] -0.079 | duvelisib 0.072 | gandotinib 0.069 | doramapimod 0.019 | bafetinib -0.077 | [2] 0.102 | nilotinib -0.07 | [3] -0.02 | dasatinib -0.044 | [4] -0.051 | [5] -0.027 | quisinostat -0.147 | tipifarnib 0.015 | [6] 0 | [7] -0.024

NIPSNAP3A (UniProt Q9UFN0)
Sequence of UniProt Q9UFN0 (Q9UFN0 whole entry, looked up): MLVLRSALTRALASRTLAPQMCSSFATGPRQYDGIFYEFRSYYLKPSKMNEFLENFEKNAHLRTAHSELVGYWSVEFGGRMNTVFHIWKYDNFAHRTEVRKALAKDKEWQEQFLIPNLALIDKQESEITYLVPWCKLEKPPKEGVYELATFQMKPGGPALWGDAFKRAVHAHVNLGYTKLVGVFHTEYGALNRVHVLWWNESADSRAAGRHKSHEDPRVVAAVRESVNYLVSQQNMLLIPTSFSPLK
active: [1] 0.466 | [2] -0.276
inactive: lapatinib -0.007 | pictilisib -0.031 | crizotinib 0.021 | duvelisib 0.03 | gandotinib -0.197 | tozasertib -0.011 | doramapimod -0.029 | bafetinib 0.061 | nilotinib 0.001 | [3] 0.016 | dasatinib 0.028 | [4] 0.008 | [5] -0.054 | quisinostat -0.053 | tipifarnib 0.015 | [6] 0.007 | [7] -0.052 | [8] -0.025

NUDT5 (UniProt C9JYY9)
inactive: tozasertib 0.004 | nilotinib -0.049 | [3] 0.02 | [4] 0.228 | tipifarnib -0.068 | [8] -0.119

NEXN (UniProt Q0ZGT2)
inactive: lapatinib 0.066 | pictilisib -0.137 | [1] -0.239 | duvelisib -0.088 | gandotinib 0.172 | tozasertib -0.237 | bafetinib 0.043 | [2] 0.198 | nilotinib -0.022 | [3] -0.011 | dasatinib 0.043 | [4] -0.051 | [5] 0.027 | tipifarnib -0.043 | [7] -0.149 | [8] -0.002

MTHFD1 (UniProt V9GZ32)
inactive: lapatinib -0.067 | nilotinib -0.43 | [3] -0.802 | [4] -0.041 | tipifarnib 0.188 | [7] -0.185
